Screens as filed in PubChem BioAssay.
DNA FID counter: compounds displacing fluorescent DNA intercalator, primary screen, artefact control for HCV NS3 helicase inhibitor project, biochemical, FID fluorescence | DNA fluorescent intercalator displacement | inhibition, % at 7.9 µM | 290,000 compounds, 0.17% hits | AID 1845, 2009; in the data active = inhibition above about 37%;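 note: 0% = vehicle and 100% = reference compound; higher means more ethidium bromide displaced from hairpin DNA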
Kir21 block: inhibitors of mouse Kir2.1 inward-rectifier potassium channel; Inward rectifier potassium channel 2 (Mus musculus), P35561; 310,000 compounds, 0.85% hits; B-score at 10 µM; HEK293-Kir2.1, FluxOR thallium flux fluorescence; hits give low values;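 active = fluorescence ratio B-score at or below minus 3 SD of library scores, with starting-brightness B-score within 2 SD, cut at about -4.2 in these data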;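 note: channel flux triggered by added potassium and thallium sulfate stimulus; B-score of peak minus minimum fluorescence over baseline after thallium stimulus; more negative B-score means stronger Kir2.1 block with less thallium influx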
Target sequence (P35561 whole entry, looked up): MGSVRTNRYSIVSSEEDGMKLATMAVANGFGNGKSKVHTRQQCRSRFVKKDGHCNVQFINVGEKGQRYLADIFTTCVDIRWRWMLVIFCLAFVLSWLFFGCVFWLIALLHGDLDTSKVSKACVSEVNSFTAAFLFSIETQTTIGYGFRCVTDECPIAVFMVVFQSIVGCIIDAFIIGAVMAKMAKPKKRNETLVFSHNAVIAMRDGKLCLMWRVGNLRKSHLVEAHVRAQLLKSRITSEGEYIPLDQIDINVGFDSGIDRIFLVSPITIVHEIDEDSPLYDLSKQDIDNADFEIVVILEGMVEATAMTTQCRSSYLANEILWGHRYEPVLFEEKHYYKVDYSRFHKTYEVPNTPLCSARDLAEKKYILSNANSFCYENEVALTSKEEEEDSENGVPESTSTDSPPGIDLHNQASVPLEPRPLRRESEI
Rce1 inhib: yeast Rce1p protease inhibitors, primary screen, biochemical, fluorescence, cell-free homogeneous; CAAX prenyl protease 2 (Saccharomyces cerevisiae (strain ATCC 204508 / S288c)), Q03530; yeast membranes, quenched prenylated peptide cleavage fluorescence; calls only; 290,000 compounds, 0.27% hits; AID 2563, 2010;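 active = fall in fluorescence gain of 50% or more versus controls, with final raw signal at or below 3038400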;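 note: plate controls were neutral control wells for no effect and wells lacking membranes for full effect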
M18AAP inhibitor: PfM18AAP inhibitors, malaria aminopeptidase, primary screen, biochemical, QFRET, recombinant enzyme | inhibition, % at 7.35 µM | M18 aspartyl aminopeptidase (Plasmodium falciparum 3D7) | H-Glu-NHMec fluorogenic cleavage | 290,000 compounds, 1.2% hits;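 active = inhibition above the campaign mean inhibition over all tested compounds plus 3 SD, cut at about 28% in these data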;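 note: 0% = plate median of test compound wells and 100% = 2 mM ZnCl2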
Active calls of the source: *; i = inactive; . = no result shown; + = active, no number. Only some compounds are listed: those with a hit (about 2.3% of all), similar ones and a draw of the others.

SMILES | DNA FID counter | Kir21 block | Rce1 inhib | M18AAP inhibitor
O=C(CSc1ccc(C(F)(F)F)cc1[N+](=O)[O-])N1CCOCC1 | -0.7 | 1.04 | i | -14.5
O=C(NCCc1ccccc1)C1COc2ccccc2O1 (configuration not stated) | -6.2 | -0.25 | i | -2.4
O=C(NC1CCN(Cc2ccccc2)CC1)c1ccccc1OCc1ccccc1Cl | 14.0 | -6.68* | i | -18.6
Cc1ccc2cc(C)c(SCC(=O)NCC3CCCO3)nc2c1 (configuration not stated) | -37.6 | -4.31* | i | -7.7
C=CCn1c(C)cc(C(=O)CSc2nc(N)cc(N)n2)c1C | -10.1 | 0.77 | i | 7.9
COc1cccc2[nH]c3c(N4CCN(Cc5ccc6c(c5)OCO6)CC4)ncnc3c12 | -0.5 | -0.01 | + | 2.6
CC(C)c1ccccc1NC(=O)CNCCOc1ccccc1F | 5.2 | -11.2 | i | -2.1
COc1ccccc1CNS(=O)(=O)c1cc(C)ccc1OC | -19.9 | -5.64* | i | 3.9
COc1ccc(NC(=O)c2ccccc2NS(=O)(=O)c2ccc(C)cc2)c([N+](=O)[O-])c1 | 0.3 | -0.22 | i | 2.4
O=S(=O)(Nc1cccc(-n2cnnn2)c1)c1ccccc1C(F)(F)F | -8.3 | -0.38 | i | 3.3
COc1ccc2ccccc2c1CNC(C)c1ccccc1 (configuration not stated) | 15.3 | -5.55* | i | 5.3
CC(C)CCNC(=S)Nc1ccc([N+](=O)[O-])cc1 | 9.6 | -11.1* | i | -1.8
COc1ccc(CN(C(=O)c2ccco2)c2ccccc2)cc1 | -17.9 | -4.22* | i | -6.8
Cc1nc(-c2ccccn2)nc(N(C)c2ccccc2)c1Cl | -34.8 | 0.56 | i | 12.5
CCn1c(=O)n(CC)c2cc(N3CCCC3)c(NC(=O)c3cccc(Cl)c3)cc21 | -2.5 | 0.96 | i | 31.7*
CCN(CC)Cc1c(O)ccc2c(=O)c(-c3ccccc3Cl)coc12 | -0.3 | 0.59 | i | -7.8
Cc1ccc(CNCC(O)c2ccccc2)s1 (configuration not stated) | 11.7 | -5.26* | i | -8.4
CN(C)C(=O)C[n+]1ccc(C(N)=O)cc1 | -0.9 | 0.9 | i | -5.8
Nc1nc2c(s1)CCCCCCCCCC2 | 3.4 | -7.41* | i | 6.3
O=C(Nc1ccc(F)cc1F)c1cc(Cl)sc1Cl | -0.2 | 0.36 | i | -1.6
Clc1ccc2c(c1)-c1nnc(Br)n1-c1ccccc1S2 | -19.4 | -7.16* | . | -0.5
O=C(CS(=O)(=O)c1ccccc1)c1cc2cc(F)ccc2oc1=O | -29.6 | -3.88 | i | 28.5*
COc1cc(NC(=O)CCN2CCN(C/C=C/c3ccccc3)CC2)cc(OC)c1 | 11.7 | 0.08 | i | -1.1
Cc1nnc(SC(C)C(=O)Nc2ccc3ccccc3c2)[nH]c1=O (configuration not stated) | -13.4 | 1.88 | i | -9.5
COc1ccc(S(=O)(=O)n2nc(OCc3cccs3)cc2N)cc1 | -10.7 | 1.12 | i | -4.1
SMILES | DNA FID counter | Kir21 block | Rce1 inhib | M18AAP inhibitor
CCC(C(=O)OCC(=O)NC(=O)c1ccccc1OC)c1ccccc1 (configuration not stated) | . | -8.06* | i | .
O=C(N=Nc1ccc(NOC(=O)c2ccccc2Br)cc1)c1ccccc1O | 2.2 | 0.85 | i | 3.0
COc1cccc(-c2ccc(-c3noc(-c4ccccc4F)n3)c(OC)n2)c1 | -3.6 | 0.16 | + | -5.0
Cc1cccc(-c2n[nH]c(=S)n2/N=C/C=C/c2ccco2)c1 | -14.2 | 0.95 | i | 11.5
Cc1cc(Br)cc2c1N(C)C(=O)C2(c1ccc(O)cc1)c1ccc(O)cc1 | . | -0.35 | i | .
Cc1cc2oc(=O)c(CC(=O)NCCCN(C)C)c(C)c2c2occ(C(C)(C)C)c12 | 37.0* | -2.84 | i | 11.1
Cc1c(OCC(=O)N2CCC(C(=O)O)CC2)ccc2c3c(c(=O)oc12)CCC3 | -30.3 | -0.1 | i | 4.8
COc1cccc(/C=N/c2nc3ccccc3[nH]2)c1O | -2.2 | 0.83 | i | -1.9
C(#CCN1CCCC1)CC(c1ccccc1)c1ccccc1 | 14.8 | -10.1* | i | -14.5
NS(=O)(=O)c1ccc(CCNC(=O)C2COc3ccccc3O2)cc1 (configuration not stated) | -2.0 | -0.49 | i | -3.1
Oc1ccccc1Nc1nc(NCC2CCCO2)c2ccccc2n1 (configuration not stated) | 17.9 | -11.5* | i | 0.9
O=C(/C=C/c1ccccc1Cl)Nc1ccncc1 | 8.8 | 0.38 | i | 6.3
CCc1noc(C)c1C(=O)N1CCN(S(=O)(=O)c2ccc(Br)cc2)CC1 | . | -2.34 | i | .
CS(=O)(=O)c1ncc(Cl)c(C(=O)Nc2ccc(OC(F)F)cc2)n1 | 5.4 | -5.34* | i | -57.5
CCCCOc1ccc(CSC(=N)N)cc1Cl | 10.8 | -11.6* | i | 3.0
O=C(CSc1n[nH]c(-c2ccc(S(=O)(=O)N3CCCCC3)cc2)n1)Nc1nccs1 | -9.6 | 1.91 | + | 0.0
C=CCc1cc(Cl)ccc1OCCCNCCO | 24.2 | -5.44* | i | 3.4
CCc1c(-c2n[nH]c(=S)n2Cc2ccccc2)csc1C | -22.8 | -9.31* | i | 12.8
Clc1cnc(N/N=C/c2cccs2)c(Cl)c1 | -2.2 | -0.54 | i | 12.4
O=C(O)CCn1nnc2ccccc21 | 2.6 | -2.14 | i | -4.7
Cc1ccc(-n2c(-c3cn(C)nc3C)n[nH]c2=S)cc1 | -9.2 | -0.32 | i | 20.4
O=C(c1cccc(OC2CCN(Cc3ccc(F)cc3)CC2)c1)N1CCCC1 | -0.9 | -3.7 | i | 3.1
Nc1nnc(CC(=O)N/N=C/c2ccc(-c3ccc(F)cc3)o2)s1 | -4.0 | -0.46 | i | 12.3
COc1ccc2c(c1)c1ncn(CCN3CCCC3)c(=O)c1n2C | 18.8 | -0.56 | + | -7.0
Cc1cccc(N(CC(=O)NCCc2ccccc2)C(=O)c2csnn2)c1 | -21.9 | -1.57 | i | -0.4
SMILES | DNA FID counter | Kir21 block | Rce1 inhib | M18AAP inhibitor
CC(C)Oc1ccc(C(=O)Nc2c3c(nn2-c2ccccc2)CS(=O)(=O)C3)cc1 | -31.2 | 0.23 | i | 2.4
CS(=O)(=O)c1ccccc1-c1nnc(NC(=O)C2=COCCO2)o1 | . | -0.18 | i | .
NC(=O)c1ccc(-c2ccc(Br)cc2)o1 | -2.6 | -0.18 | i | -11.1
CCOc1cc(/C=N/NC(=O)CN2CCCCC2)ccc1OCc1cccc(Cl)c1 | 16.0 | -4.68* | i | 5.1
Cc1cc(C(=O)N/N=C/c2c3ccccc3cc3ccccc23)n[nH]1 | -28.0 | 1.13 | + | 9.6
COc1cccc(Nc2nc(NCCO)c3ccccc3n2)c1 | 18.6 | -1.84 | i | -1.4
S=C(NCCOCCOCCNC(=S)Nc1ccccc1)Nc1ccccc1 | -11.8 | -1.59 | i | 28.3*
c1ccc2c(c1)OC(CCCN1CCCCC1)c1ccccc1S2 (configuration not stated) | 37.5* | -5.77* | i | 0.2
COc1cc(/C=N/n2c(COc3ccccc3)n[nH]c2=S)cc(Br)c1O | -14.3 | -0.29 | i | 30.8*
O=C(NNC(=S)Nc1ccc(F)cc1)c1cccc([N+](=O)[O-])c1 | 1.2 | 0.01 | i | 8.6
